GBA enhancer – glucocerebrosidase activity enhancement. activation, % at 10 µM. P04062. actives 0.44% (n = 30,000). L444P Gaucher fibroblasts, 4-MU-glucoside fluorescence, 3 days; in the data active = activation above about 65%;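 note: 0% = vehicle wells and 100% = positive control wells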
Starred values were filed as active, the others as inactive. Only a selection was taken, and hits are over-represented in it overall.

SMILES	GBA enhancer
Cc1ccc(C)n1-c1ccc(C(=O)NCC2CCCO2)cc1 (configuration not stated)	93.2*
O=C(O)c1ccc2c(c1)C(c1ccccc1)OC2=O (configuration not stated)	78.3*
O=C(NCCCn1ccnc1)Nc1ccc(Cl)cc1	122.0*
CC(=O)c1cccc(NC(=O)C=C(C)C)c1	0.6
CN(C)c1nc(SCCOC(=O)Nc2ccccc2)nc(N(C)C)n1	13.9
Cn1c2ccccc2c2cnn(CC(=O)N3CCN(c4ncccn4)CC3)c(=O)c21	-11.3
COC(=O)c1cn(C(=O)c2cccs2)c2ccccc12	89.3*
COc1cc(NC(=O)Cn2nnc(-c3ccccc3N)n2)cc(OC)c1	4.2
O=C(Nc1cc(C(F)(F)F)ccc1N1CCOCC1)c1cncc(Br)c1	-22.0
CNc1cccccc1=S	-1.0
CC[N+](C)(C)c1cccc(O)c1	-29.0
Cc1ccc(CNn2cnnc2SCC(=O)NC(C)(C)C)cc1	-22.1
CCCN(CCC)CCCNC(=O)c1cc2cc3ccc(OC)cc3nc2o1	47.6
C=CCn1c(-c2c[nH]c3ccccc23)n[nH]c1=S	66.9*
CC(C)n1c(=S)[nH]c2c1c(=O)[nH]c(=O)n2C	135.7*
CCOC(=O)CC(N)c1ccc2c(c1)OCO2 (configuration not stated)	-10.1
CCOCCCn1c(=N)c(C(=O)NCc2ccc3c(c2)OCO3)cc2c(=O)n3ccccc3nc21	-15.1
O=C(NC(=O)c1ccc(Cl)cc1)Nc1cc(N2CCCCC2)ncn1	-22.8
COCCCNC(CC(=O)Nc1ccc(N(C)C)cc1)C(=O)O (configuration not stated)	10.2
CCC(C)n1cnc2c(c1=O)c1nc3ccccc3nc1n2-c1ccc2c(c1)OCCO2 (configuration not stated)	-87.8
Cc1ccc(OCC(=O)Nc2ccc(-c3nc4ncccc4o3)cc2)c(C)c1	-12.3
CC(=O)C1=C(C)NC(=O)NC1c1cc(Br)ccc1OCC(N)=O (configuration not stated)	-20.9
Cc1ccc(C)c(NC(=O)C2CC=CCC2C(=O)O)c1 (configuration not stated)	12.8
CC(C)C(c1nnnn1C1CCCC1)N1CCN(C(=O)c2ccco2)CC1 (configuration not stated)	-17.7

Bioassay records (PubChem)
